{
  "source": "PubChem BioAssay (EPA / NIEHS)",
  "note": "Activity calls are given as the source filed them. Rule for the calls: active = hit-call score of the fitted dose curve at least 0.9, where 1 is the maximum; inactive = score below 0.9.",
  "data": [
    {"assay": "CEETOX_H295R_DOC_noMTC: CeeTox H295R High-throughput Steroidogenesis Assay for DOC, maximum tolerated concentration (MTC) filtered results only (AID 2283918)", "settings": "actives raise or lower the signal", "procedure,_shortened": "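11-Deoxycorticosterone secreted by human adrenal H295R cells quantified by HPLC-MS/MS after 48 h chemical exposure (0.1% DMSO), following 48 h 10 uM forskolin prestimulation. Concentrations not filtered by MTT-derived MTC; bidirectional fitting.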", "values": [
      {"smiles": "O=C(Oc1ccccc1)c1cccc(C(=O)Oc2ccccc2)c1", "outcome": "inactive"},
      {"smiles": "Nc1nc(=S)c2[nH]cnc2[nH]1", "AC50": "35.4 µM (active)"},
      {"smiles": "NC(=Nc1ccccc1)Nc1ccccc1", "AC50": "50 µM (active)"},
      {"smiles": "C=CCc1ccc(OC)c(OC)c1", "outcome": "inactive"}
    ]},
    {"assay": "CEETOX_H295R_PROG_noMTC: CeeTox H295R High-throughput Steroidogenesis Assay for Progesterone (PROG), maximum tolerated concentration (MTC) filtered results only (AID 2283920)", "settings": "actives raise or lower the signal", "procedure,_shortened": "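H295R cells; forskolin 10 uM x 48 h prestim; test cpd 48 h, 0.1% DMSO final; media progesterone via LC-MS/MS; bidirectional fit vs DMSO; no MTT-based MTC filter applied.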", "values": [
      {"smiles": "O=C(Oc1ccccc1)c1cccc(C(=O)Oc2ccccc2)c1", "outcome": "inactive"},
      {"smiles": "Nc1nc(=S)c2[nH]cnc2[nH]1", "AC50": "78.8 µM (active)"},
      {"smiles": "NC(=Nc1ccccc1)Nc1ccccc1", "outcome": "inactive"}
    ]},
    {"assay": "CCTE_Harrill_HTTr_Viability_DMEM_6hr: (Pilot) CCTE's 6-hour Cell Viability Assessment for the High-Throughput Transcriptomics (HTTr) Platform, in MCF-7 cells cultured in DMEM + 10% fetal bovine serum, Harrill Lab (AID 2283973)", "settings": "not given", "procedure,_shortened": "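MCF-7 cells in DMEM + 10% FBS, eight-point dilution series, 6 h exposure. Membrane integrity by propidium iodide exclusion with high-content imaging; bidirectional fit versus DMSO.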", "values": [
      {"smiles": "COC(=O)[C@H]1[C@H]2C[C@@H]3c4[nH]c5cc(OC)ccc5c4CCN3C[C@H]2C[C@@H](OC(=O)c2cc(OC)c(OC)c(OC)c2)[C@@H]1OC", "outcome": "inactive"},
      {"smiles": "Cc1c(C)c2c(c(C)c1O)CCC(C)(COc1ccc(CC3SC(=O)NC3=O)cc1)O2", "note": "(stereo not given)", "outcome": "inactive"},
      {"smiles": "Nc1nc(Cl)nc2c1ncn2[C@H]1C[C@H](O)[C@@H](CO)O1", "outcome": "inactive"},
      {"smiles": "CC(=O)O[C@]1(C(C)=O)CC[C@H]2[C@@H]3C=C(Cl)C4=CC(=O)[C@@H]5C[C@@H]5[C@]4(C)[C@H]3CC[C@@]21C", "outcome": "inactive"},
      {"smiles": "CC(C)OC(=O)C(C)(C)Oc1ccc(C(=O)c2ccc(Cl)cc2)cc1", "outcome": "inactive"},
      {"smiles": "CCN(CC)CCOc1ccc(C(=C(Cl)c2ccccc2)c2ccccc2)cc1", "AC50": "82.4 µM (active)"}
    ]},
    {"assay": "CCTE_Harrill_HTTr_Viability_DMEM_12hr: (Pilot) CCTE's 12-hour Cell Viability Assessment for the High-Throughput Transcriptomics (HTTr) Platform, in MCF-7 cells cultured in DMEM + 10% fetal bovine serum, Harrill Lab (AID 2283974)", "settings": "not given", "procedure,_shortened": "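MCF-7 cells in DMEM + 10% FBS exposed 12 h to an eight-point dilution series; membrane integrity scored by propidium iodide exclusion with high-content imaging, bidirectional fitting versus DMSO.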", "values": [
      {"smiles": "COC(=O)[C@H]1[C@H]2C[C@@H]3c4[nH]c5cc(OC)ccc5c4CCN3C[C@H]2C[C@@H](OC(=O)c2cc(OC)c(OC)c(OC)c2)[C@@H]1OC", "outcome": "inactive"},
      {"smiles": "Cc1c(C)c2c(c(C)c1O)CCC(C)(COc1ccc(CC3SC(=O)NC3=O)cc1)O2", "note": "(stereo not given)", "outcome": "inactive"},
      {"smiles": "Nc1nc(Cl)nc2c1ncn2[C@H]1C[C@H](O)[C@@H](CO)O1", "outcome": "inactive"},
      {"smiles": "CC(=O)O[C@]1(C(C)=O)CC[C@H]2[C@@H]3C=C(Cl)C4=CC(=O)[C@@H]5C[C@@H]5[C@]4(C)[C@H]3CC[C@@]21C", "outcome": "inactive"},
      {"smiles": "CC(C)OC(=O)C(C)(C)Oc1ccc(C(=O)c2ccc(Cl)cc2)cc1", "outcome": "inactive"},
      {"smiles": "CCN(CC)CCOc1ccc(C(=C(Cl)c2ccccc2)c2ccccc2)cc1", "AC50": "65.3 µM (active)"}
    ]},
    {"assay": "CCTE_Harrill_HTTr_Viability_DMEM_24hr: (Pilot) CCTE's 24-hour Cell Viability Assessment for the High-Throughput Transcriptomics (HTTr) Platform, in MCF-7 cells cultured in DMEM + 10% fetal bovine serum, Harrill Lab (AID 2283975)", "settings": "not given", "procedure,_shortened": "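MCF-7 cells in DMEM with 10% FBS exposed for 24 hours to an eight-point dilution series. Membrane integrity by propidium iodide exclusion with high content imaging; bidirectional fit against DMSO.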", "values": [
      {"smiles": "COC(=O)[C@H]1[C@H]2C[C@@H]3c4[nH]c5cc(OC)ccc5c4CCN3C[C@H]2C[C@@H](OC(=O)c2cc(OC)c(OC)c(OC)c2)[C@@H]1OC", "outcome": "inactive"},
      {"smiles": "Cc1c(C)c2c(c(C)c1O)CCC(C)(COc1ccc(CC3SC(=O)NC3=O)cc1)O2", "note": "(stereo not given)", "outcome": "inactive"},
      {"smiles": "Nc1nc(Cl)nc2c1ncn2[C@H]1C[C@H](O)[C@@H](CO)O1", "outcome": "inactive"},
      {"smiles": "CC(=O)O[C@]1(C(C)=O)CC[C@H]2[C@@H]3C=C(Cl)C4=CC(=O)[C@@H]5C[C@@H]5[C@]4(C)[C@H]3CC[C@@]21C", "outcome": "inactive"},
      {"smiles": "CC(C)OC(=O)C(C)(C)Oc1ccc(C(=O)c2ccc(Cl)cc2)cc1", "outcome": "inactive"},
      {"smiles": "CCN(CC)CCOc1ccc(C(=C(Cl)c2ccccc2)c2ccccc2)cc1", "AC50": "54.8 µM (active)"}
    ]}
  ]
}
